# Measured values from PubChem BioAssay AID540256 (National Center for Advancing Translational Sciences (NCATS), 2011).
# Values joined by “and” are separate entries in the source; they are usually repeats but may differ in a detail not shown here. Equal values may be shown once. In all, about 300,000 compounds went through this assay and about 3,700 (1.2%) were called active. Entries that show only a call come without a potency. About 20% were inconclusive and are not listed. This is one part of a sample in which actives are shown more often than they occur. Calls come from the whole dose curve; tested in HEK293 cells.
# Assay: qHTS for Inhibitors of binding or entry into cells for Lassa Virus; note: nearly all actives have a fitted effect of over 50% in size
# Conditions: Lassa virus pseudotype entry inhibition, cell reporter; series mostly up to 37.9 µM
# Potency is the fitted concentration of half-maximal effect.
row,Compound,Potency
1,CCc1cc(C(N)=O)c(NC(=O)c2ccc(OC)cc2)s1,inactive
2,O=[N+]([O-])c1ccc(C=Nc2ccc(Cl)cc2Cl)s1,16.4 µM (active)
3,COCCn1cnnc1SCC(=O)Nc1cccc(S(=O)(=O)N2CCCCC2)c1,inactive
4,CN1CCN(c2ccc(S(=O)(=O)Nc3ccccc3)cc2[N+](=O)[O-])CC1,inactive
5,CC1CCCN(CC(=O)Nc2cc(Cl)ccc2Oc2ccccc2)C1 (centres undefined),inactive
6,O=C(CN1CCN(C/C=C/c2ccccc2)CC1)Nc1ccc(F)cc1F,inactive
7,CCCCOc1ccc(C(=O)NCc2ccncc2)cc1,inactive
8,Cc1ccc(C(=O)NC(C)c2ccccc2)cc1Br (centres undefined),11.6 µM (active)
9,CCN(CC)S(=O)(=O)c1ccc2c(c1)c(=O)c(C(=O)N1CCN(c3cccc(Cl)c3)CC1)cn2C,inactive
10,COc1ccc(C(=O)C(C)OC(=O)c2cccc(S(=O)(=O)Nc3c(C)n(C)n(-c4ccccc4)c3=O)c2)cc1 (centres undefined),inactive
11,Cc1ccc(NC(=O)C2CC2)cc1S(=O)(=O)N1CCOCC1,inactive
12,Cc1cc(C(=O)Cn2cnc3cc([N+](=O)[O-])ccc3c2=O)c(C)n1CC1CCCO1 (centres undefined),inactive
13,O=C(CN1C(=O)c2ccccc2S1(=O)=O)N1CCc2ccccc21,0.259 µM (active)
14,CC1CCN(c2ccc(-c3ccc(NC(=O)c4ccco4)cc3)nn2)CC1,inactive
15,CN(C)C(CNC(=O)c1cc2ccccc2o1)c1ccccc1 (centres undefined),inactive
16,CCOC(=O)Nc1ccc(NC(=O)OCC)cc1,inactive
17,COc1cc(/C=C/c2ccc(/C=C/c3cc(OC)c(OC)c(OC)c3)cc2)cc(OC)c1OC,11.2 µM (active)
18,COc1cccc(C(=O)Nc2ccc(NC(=O)c3ccco3)cn2)c1,inactive
19,CCCCn1c(N)c(N(CCOC)C(=O)c2cccc(OCc3ccccc3)c2)c(=O)[nH]c1=O,inactive
20,CCc1c(Nc2ccccc2Cl)nc(N)[nH]c1=O,inactive
21,CC(C)(C)c1nnc2sc(SCC(O)=C(C#N)c3nc4ccccc4[nH]3)nn2c1=O,inactive
22,O=C(CCNC(=O)c1ccc(Br)cc1)Nc1cccc(S(=O)(=O)N2CCCCC2)c1,inactive
23,CN(Cc1ccccc1)C(=O)CSc1nc2ccccc2[nH]1,inactive
24,Cc1c(NC(=S)NCc2ccc(F)cc2)cccc1[N+](=O)[O-],inactive
25,CC(=O)Nc1ccc(NC(=O)CS(=O)(=O)c2cn(CC(=O)N3CCCCC3)c3ccccc23)cc1,inactive
26,Cc1c(NC(=O)C(C)OC(=O)c2c3c(nc4ccccc24)CCC(C)C3)c(=O)n(-c2ccccc2)n1C (centres undefined),inactive

row,Compound,Potency
1,O=C(CN(Cc1ccccc1)C(=O)CCC(=O)Nc1ccccn1)NCCc1ccccc1,inactive
2,O=C(COC(=O)c1cnccn1)Nc1ccc(Cl)cc1C(F)(F)F,inactive
3,Cc1nc2cc3c(cc2s1)OCO3,inactive
4,O=C(CSc1nnc(-c2ccncc2)o1)Nc1cccc(Cl)c1,inactive
5,O=C(Nc1ncccc1O)c1ccc(S(=O)(=O)N2CCCCCC2)cc1,inactive
6,C=CCn1c(=N)n(CC(O)COc2ccc(OC)cc2)c2ccccc21 (centres undefined),inactive
7,O=C(NCC(c1ccco1)N1CCc2ccccc21)c1cccc(F)c1 (centres undefined),inactive
8,Cc1nc(N2CCC(C)CC2)c2c(C)c(C(=O)Nc3cc(F)ccc3C)sc2n1,inactive
9,COc1ccc2nc(Nc3nc(-c4ccncc4)cs3)sc2c1,inactive
10,COC(=O)CN(C(=S)Nc1ccc(Cl)cc1)C1CC(=O)N(c2ccc(OC)cc2)C1=O (centres undefined),inactive
11,C=CCn1cc(C(=O)NCc2ccc(Cl)cc2)c(=O)c2cc(S(=O)(=O)N(CC)CC)ccc21,0.398 µM (active)
12,Cc1ccc(S(=O)(=O)N2CCCCC2)cc1C(=O)N(C)CC(=O)Nc1cccc(F)c1,inactive
13,O=C(C1CC(=O)N(C2CCCC2)C1)N1CCN(c2cccc(C(F)(F)F)c2)CC1 (centres undefined),inactive
14,O=C(CSC(=S)N1CCOCC1)c1cc(Br)cc(Br)c1O,inactive
15,Cc1ccc(NC(=O)c2ccc3[nH]c(C)cc(=O)c3c2)c(C)c1,inactive
16,CC[C@H]1CN2CCc3cc(OC)c(OC)cc3[C@@H]2C[C@@H]1C[C@H]1NCCc2cc(OC)c(OC)cc21,580 nM (active) and 184 nM (active)
17,Cc1cc(C)cc(NC(=O)COc2coc(CN3CCN(c4ccccc4)CC3)cc2=O)c1,inactive
18,O=C(Cc1ccc(Br)cc1)N1CCN(c2ccccn2)CC1,inactive
19,COc1ccc(NC(=O)c2ccc3nc(C(C)C)oc3c2)cc1OC,inactive
20,Cc1ccc(NC(=O)CSc2nn3c(=O)c(C)nnc3s2)cc1Cl,inactive
21,COc1ccc(/C=N/NC(=O)c2cc(-c3cccc(C)c3)nc3ccccc23)cc1O,7.08 µM (active)
22,Cc1cccc(NS(=O)(=O)c2ccc(C(=O)NCC(C)(C)N3CCOCC3)cc2)c1C,inactive
23,Cc1cc(C(=O)N/N=C/c2ccccn2)c2ccccc2n1,inactive
24,Cc1ccc(NC(=O)c2oc3ccc(S(=O)(=O)N4CCCCC4)cc3c2C)cc1Cl,inactive
25,Cc1cc(Br)ccc1NC(=O)c1cnc(N2CCN(c3ccccn3)CC2)c2ccccc12,16.4 µM (active)
26,CCNC(=O)CCc1nc(-c2ccc(C(C)(C)C)cc2)no1,11.2 µM (active)

row,Compound,Potency
1,O=C1c2ccccc2C(=O)C1C(=O)C1CC1,inactive
2,Cc1ccc(Br)c(NS(=O)(=O)c2cccc(C(=O)N3CCNC(=O)C3)c2)c1,inactive
3,Cc1ccccc1-n1c(SCC(=O)NCc2cccs2)nnc1-c1ccncc1,inactive
4,Cc1ccc(OCCSc2nc3ccc(NC(=O)COc4ccc(C)cc4)cc3s2)cc1,inactive
5,CCOC(=O)CSc1nc2sc3c(c2c(=O)[nH]1)CC(C)(C)OC3,inactive
6,Cc1ccc(OCC(=O)N/N=C/c2ccncc2)cc1,inactive
7,O=C(NC(Nc1nc2ccc([N+](=O)[O-])cc2s1)(C(F)(F)F)C(F)(F)F)c1ccccc1,0.92 µM (active)
8,COCOCCn1cc(CN2CCS(=O)(=O)N(Cc3ccc(-c4cccc(N(C)C)c4)cc3)C(CC(C)C)C2=O)nn1 (centres undefined),inactive
9,CC(=NNC(=O)c1ccc2nc[nH]c2c1)c1ccc(Br)cc1,inactive
10,NS(=O)(=O)c1ccc(N=Nc2c(=O)[nH]c3ccc4[nH]cccc4c23)cc1,0.628 µM (active)
11,CCOc1ccc(-c2cc(C(=O)N/N=C/c3ccc(O)cc3)c3ccccc3n2)cc1,1.41 µM (active)
12,CN(C)CCNC(=O)c1[nH]nc2c1CCc1ccccc1-2,inactive
13,Cc1nn(-c2ccccc2)c(C)c1C(=O)OCC(=O)NC(=O)NC1CCCCC1,inactive
14,COc1cccc(/C(C)=N/Nc2ncc(Cl)cc2Cl)c1,inactive
15,CCOc1ccc(NS(=O)(=O)c2ccc(C(=O)NC3CCN(Cc4ccccc4)CC3)cc2)cc1,inactive
16,Cc1nn(-c2ccc(N3CCCCC3)nn2)c(C)c1CCC(=O)NCc1ccc(F)cc1,inactive
17,CCC(=O)c1cn(CCOc2ccccc2OC)c2ccccc12,inactive
18,CCOc1ccccc1CNC(=O)c1cnc2c(-c3ccc(OCC)c(OCC)c3)c(C)nn2c1C,inactive
19,Cc1ccc(C)c(NC(=O)CN(C)C(=O)COc2ccc3ccccc3c2)c1,inactive
20,Cc1cc(=O)[nH]c(SCc2ccc(Cl)cc2)n1,inactive
21,Cc1nnc(SCC(=O)NCc2ccccc2)s1,inactive
22,Cc1ccc(NC(=O)C(C)OC(=O)C2CC3CCCC(C2)C3=O)cc1S(=O)(=O)N1CCOCC1 (centres undefined),inactive
23,O=C(Nc1ccc2nccnc2c1)c1ccco1,inactive
24,COC1=CC(=O)OC(c2ccc(OC)cc2)C1 (centres undefined),inactive
25,Cc1ccc(S(=O)(=O)N(CC(=O)Nc2cccc([N+](=O)[O-])c2)Cc2ccc(Cl)cc2)cc1,inactive
26,CCOc1cc(N2CCOCC2)c(OCC)cc1NC(=O)COc1cccc2cccnc12,6.31 µM (active)

row,Compound,Potency
1,CC(C)(CO)CNC(=O)c1ccc2[nH]c(O)c(N=Nc3ccc(S(N)(=O)=O)cc3)c2c1,1.58 µM (active)
2,NC(=O)C1(Nc2ccc(-c3ccccc3)cc2)CCCC1,inactive
3,CCS(=O)(=O)Nc1ccc(C2=NN(S(=O)(=O)c3ccc(F)cc3)C(c3ccco3)C2)cc1 (centres undefined),7.3 µM (active)
4,COc1ccc(-c2csc(NC(=O)c3ccc(N4C(=O)CCC4=O)cc3)n2)cc1OC,inactive
5,COc1ccc(Cc2nnc(N/N=C/c3ccccc3O)[nH]c2=O)cc1OC,3.98 µM (active)
6,CCCC1CCC(=NNC(=S)NCCc2ccccc2)CC1 (centres undefined),10 µM (active)
7,Cc1cc(C)cc(NC(=S)NCc2ccc(F)cc2)c1,inactive
8,O=C(CCl)Nc1cccc(CP(=O)(c2ccccc2)c2ccccc2)c1,7.94 µM (active)
9,Cc1cccc(Cn2c(N3CCN(c4ccccc4)CC3)nc3c2c(=O)n(C)c(=O)n3C)c1,5.8 µM (active)
10,O=C(COc1ccc(S(=O)(=O)N2CCOCC2)cc1Cl)N1CCOCC1,inactive
11,c1ccc2c(c1)OC1OC2Oc2ccccc21,inactive
12,CN(C)S(=O)(=O)c1cccc(NC(=S)N/N=C/C(=O)c2ccccc2)c1,inactive
13,CC1CN(C(=S)SCC(=O)c2ccccc2)CC(C)O1 (centres undefined),inactive
14,Cc1ccc(S(=O)(=O)N2CCC(C(=O)NCCC3=CCCCC3)CC2)cc1C,inactive
15,CCCOc1ccc(C(=O)C(CCC(CNCC)C(=O)c2ccc(OCCC)cc2)CNCC)cc1 (centres undefined),13 µM (active)
16,CCN(CC)S(=O)(=O)c1ccc(N(C)CCc2ccc(OC)c(OC)c2)nc1,inactive
17,CSCCC1NC(=O)N(CC(=O)Nc2cccc(S(=O)(=O)N3CCCCCC3)c2)C1=O (centres undefined),inactive
18,COC(=O)Nc1nc2ccc(Sc3ccccc3)cc2[nH]1,inactive
19,O=C(CSc1cccc2cccnc12)N/N=C/c1cccnc1,inactive
20,O=C(COC(=O)c1ccc(O)cc1O)NC(=O)c1ccccc1,inactive
21,Cc1cccc(N2CCN(C(=O)CCSCc3ccccc3F)CC2)c1C,inactive
22,Cc1cc(C)nc(Nc2cc([N+](=O)[O-])ccc2C)n1,inactive
23,Cc1ccc(Nc2nc(CSc3nnc(-c4ccncc4)n3-c3ccccc3C)cs2)cc1,8.91 µM (active)
24,Cn1nnnc1SCC(=O)N1CCN(C(c2ccccc2)c2ccccc2)CC1,inactive
25,CNC(=O)COC(=O)c1cc(-c2ccc(OC)cc2)nc2ccccc12,inactive
26,CC(=O)c1ccc(S(=O)(=O)N2CCN(c3nc4c(C)c(C)ccc4cc3C#N)CC2)cc1,18.3 µM (active)
